Data reported in PubChem BioAssay (Tox21).
Results filed as inconclusive are left out. The source made the active and inactive calls. Unless noted, calls follow the shape of the dose curve; as a rule, active = well fitted curve in the direction sought with a large enough effect in the repeat runs; inconclusive = weak or mixed curves; inactive = no such curve, though single readings can be large; an effect the other way counts as inactive or inconclusive.

Legend:
[1] = qHTS assay to identify small molecule antagonists of the thyroid receptor (TR) signaling pathway (AID 743065); also: series mostly up to about 70 µM; nearly all actives have a fitted effect of over 55% in size
How it was run: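 GH3.TRE-Luc rat pituitary cells (two TREs driving luciferase) were dosed with compound, then stimulated with 1 nM T3 (final) for 23.5 h at 37 C. ONE-Glo luminescence was the read-out, with CellTiter-Fluor fluorescence as the cytotoxicity counter-screen.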

[2] = tested on: thyroid hormone receptor (rat, GH3 cells); test: qHTS assay to identify small molecule agonists of the thyroid receptor (TR) signaling pathway (AID 743066; calls by dose curve)
[3] = qHTS assay to identify small molecule antagonists of the estrogen receptor alpha (ER-alpha) signaling pathway - cell viability counter screen (AID 743074; calls by dose curve;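 also: HEK293 cells carrying ER-alpha-UAS-bla reporter stimulated with 17beta-estradiol; nearly all actives have a fitted effect of over 45% in size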)
[4] = qHTS assay to identify small molecule antagonists of the estrogen receptor alpha (ER-alpha) signaling pathway using the BG1 cell line - cell viability counter screen (AID 743081);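 also: compound given together with 17beta-estradiol as the ER stimulus; series mostly up to about 70 µM; nearly all actives have a fitted effect of over 45% in size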
Aromatase (Homo sapiens) = Aromatase (Homo sapiens) (UniProt P11511); test: qHTS assay to identify aromatase inhibitors (AID 743083); also: series mostly up to about 70 µM; nearly all actives have a fitted effect of over 55% in size
Sequence of Aromatase (Homo sapiens) (P11511 whole entry, looked up): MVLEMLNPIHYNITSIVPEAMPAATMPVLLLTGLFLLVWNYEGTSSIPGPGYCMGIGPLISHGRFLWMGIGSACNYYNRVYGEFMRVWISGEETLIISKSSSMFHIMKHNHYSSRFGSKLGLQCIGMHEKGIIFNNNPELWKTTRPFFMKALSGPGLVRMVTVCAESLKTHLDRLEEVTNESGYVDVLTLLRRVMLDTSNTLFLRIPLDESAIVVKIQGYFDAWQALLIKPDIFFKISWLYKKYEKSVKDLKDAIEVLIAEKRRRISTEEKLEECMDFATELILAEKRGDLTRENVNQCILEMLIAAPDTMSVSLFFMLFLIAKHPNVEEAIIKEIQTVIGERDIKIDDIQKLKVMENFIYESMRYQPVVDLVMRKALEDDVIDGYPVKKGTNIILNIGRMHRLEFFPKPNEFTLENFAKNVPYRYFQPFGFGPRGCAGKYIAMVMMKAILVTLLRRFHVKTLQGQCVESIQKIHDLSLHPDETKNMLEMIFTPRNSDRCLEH

[5] = qHTS assay to identify aromatase inhibitors - cell viability counter screen (AID 743084);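 also: cells stimulated with testosterone during compound exposure; nearly all actives have a fitted effect of over 55% in size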
[6] = qHTS assay to identify small molecule that activate the aryl hydrocarbon receptor (AhR) signaling pathway - cell viability counter screen (AID 743086);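 also: HepG2 liver cells carrying the AhR DRE luciferase reporter; series mostly up to about 70 µM; nearly all actives have a fitted effect of over 45% in size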
How it was run: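 HepG2-AhR-luc (HG2L7.5c1) cells, 4000/well, treated 24 h at 37 C with compound; viability measured as CellTiter-Fluor fluorescence after 30 min in the same wells as the luciferase read.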

[7] = target: Peroxisome proliferator-activated receptor gamma (Homo sapiens) (UniProt P37231); test: qHTS assay to identify small molecule agonists of the peroxisome proliferator-activated receptor gamma (PPARg) signaling pathway (AID 743094; active = well fitted activation curve with a large enough effect in the signal ratio in the repeat runs, not every such curve was filed as active; the % refers to the signal ratio)
Sequence of Peroxisome proliferator-activated receptor gamma (Homo sapiens) (P37231 whole entry, looked up): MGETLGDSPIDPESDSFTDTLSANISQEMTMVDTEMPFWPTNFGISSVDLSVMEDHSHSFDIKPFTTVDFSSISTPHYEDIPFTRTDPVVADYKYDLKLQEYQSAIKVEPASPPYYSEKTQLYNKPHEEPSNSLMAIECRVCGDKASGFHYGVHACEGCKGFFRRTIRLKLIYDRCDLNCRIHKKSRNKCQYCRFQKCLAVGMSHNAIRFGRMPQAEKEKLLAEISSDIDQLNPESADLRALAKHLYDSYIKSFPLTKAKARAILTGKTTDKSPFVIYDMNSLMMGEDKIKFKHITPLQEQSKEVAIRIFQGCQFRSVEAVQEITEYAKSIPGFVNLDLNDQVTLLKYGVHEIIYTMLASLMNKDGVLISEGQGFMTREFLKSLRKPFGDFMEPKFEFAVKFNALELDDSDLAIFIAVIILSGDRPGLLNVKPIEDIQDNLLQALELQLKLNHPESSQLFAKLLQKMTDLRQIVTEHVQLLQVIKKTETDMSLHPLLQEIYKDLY
How it was run: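 Fluorescence-based beta-lactamase readout in HEK293H PPARg UAS-bla cells after 17 h compound exposure (37C) and 1 h B/G FRET substrate incubation at room temperature.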

[8] = target: Peroxisome proliferator-activated receptor gamma (Homo sapiens) (UniProt P37231); test: qHTS assay to identify small molecule antagonists of the peroxisome proliferator-activated receptor gamma (PPARg) signaling pathway (AID 743191; calls by dose curve; also: series mostly up to about 63 µM; nearly all actives have a fitted effect of over 30% in size)
How it was run: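 GeneBLAzer PPARg UAS-bla HEK293H cells, 5 h post-plating, exposed to compounds 17 h at 37C. LiveBLAzer B/G FRET substrate added for 1 h at room temperature; beta-lactamase reporter read by fluorescence intensity.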

[9] = qHTS assay to identify small molecule antagonists of the peroxisome proliferator-activated receptor gamma (PPARg) signaling pathway - cell viability counter screen (AID 743194); also: nearly all actives have a fitted effect of over 55% in size
How it was run: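 Cytotoxicity counter screen in PPARg-bla HEK293H cells, same wells as reporter assay. Compounds plus 50 nM rosiglitazone (final) for 17 h at 37 C, then viability read by CellTiter-Glo luminescence.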

[10] = qHTS assay for small molecule agonists of the antioxidant response element (ARE) signaling pathway - cell viability counter screen (AID 743203; calls by dose curve; also: nearly all actives have a fitted effect of over 55% in size)
How it was run: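 Parallel cytotoxicity read-out for the ARE-bla screen: HepG2 reporter cells, 16 hrs with compounds, then CellTiter-Glo luminescence.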

[11] = qHTS assay for small molecule activators of the heat shock response signaling pathway - cell viability counter screen (AID 743209); also: nearly all actives have a fitted effect of over 50% in size
How it was run: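 To flag cytotoxic compounds, HSE-bla HeLa cells plated at 1500 cells/well were dosed for 5 h at 37 C, followed by the reporter FRET read and then CellTiter-Glo, with luminescence recorded 30 min after reagent addition.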

[12] = qHTS assay for small molecule activators of the heat shock response signaling pathway (AID 743210; active = well fitted activation curve with a large enough effect in the signal ratio in the repeat runs, with a control signal flat, not every such curve was filed as active; the % refers to the signal ratio;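 also: HeLa cells with beta-lactamase reporter driven by heat shock elements; series mostly up to about 63 µM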)
How it was run: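 Beta-lactamase reporter read-out: FRET substrate fluorescence after 2.5 h at RT, following 5 h compound treatment at 37 C of HeLa cells carrying HSE-driven bla reporter; quantitative HTS format.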

[13] = qHTS assay to identify small molecule agonists of the peroxisome proliferator-activated receptor delta (PPARd) signaling pathway - cell viability counter screen (AID 743211); also: nearly all actives have a fitted effect of over 55% in size
How it was run: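 PPARd-bla HEK293H cells (UAS-beta-lactamase reporter) were treated with compounds for 17 h at 37 C. Viability was then read in the same wells by CellTiter-Glo luminescence after 30 min at room temperature.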

[14] = target: Aryl hydrocarbon receptor (Homo sapiens) (UniProt P35869); test: qHTS assay to identify small molecule that activate the aryl hydrocarbon receptor (AhR) signaling pathway (AID 743085);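 also: HG2L7.5c1 human HepG2 liver cells with stably integrated DRE-driven firefly reporter; series mostly up to about 70 µM; nearly all actives have a fitted effect of over 15% in size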
Sequence of Aryl hydrocarbon receptor (Homo sapiens) (P35869 whole entry, looked up): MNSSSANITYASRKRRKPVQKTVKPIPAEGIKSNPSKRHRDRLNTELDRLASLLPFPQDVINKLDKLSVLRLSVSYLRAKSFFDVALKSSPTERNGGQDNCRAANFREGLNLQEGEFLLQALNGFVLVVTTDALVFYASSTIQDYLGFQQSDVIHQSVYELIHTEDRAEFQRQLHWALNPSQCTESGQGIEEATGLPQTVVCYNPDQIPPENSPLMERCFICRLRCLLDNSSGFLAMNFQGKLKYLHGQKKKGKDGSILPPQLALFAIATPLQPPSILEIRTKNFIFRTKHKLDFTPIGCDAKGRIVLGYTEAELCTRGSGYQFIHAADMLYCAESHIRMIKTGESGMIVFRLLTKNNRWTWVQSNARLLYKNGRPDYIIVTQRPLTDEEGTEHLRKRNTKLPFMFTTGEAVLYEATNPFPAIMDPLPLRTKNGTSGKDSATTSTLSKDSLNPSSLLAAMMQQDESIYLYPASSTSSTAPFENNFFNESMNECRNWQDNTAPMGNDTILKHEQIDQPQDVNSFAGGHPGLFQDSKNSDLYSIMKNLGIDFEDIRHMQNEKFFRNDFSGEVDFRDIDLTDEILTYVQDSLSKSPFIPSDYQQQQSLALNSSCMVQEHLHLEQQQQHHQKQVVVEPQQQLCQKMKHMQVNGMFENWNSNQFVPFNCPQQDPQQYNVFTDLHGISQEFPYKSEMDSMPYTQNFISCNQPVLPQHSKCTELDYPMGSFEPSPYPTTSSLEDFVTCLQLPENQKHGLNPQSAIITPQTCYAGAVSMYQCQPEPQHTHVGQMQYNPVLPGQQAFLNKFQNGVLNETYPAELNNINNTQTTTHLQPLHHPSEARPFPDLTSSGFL
How it was run: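 HepG2 cells (HG2L7.5c1) stably carrying a firefly luciferase reporter driven by 20 dioxin responsive elements were exposed to compound for 24 h at 37C after a 5 h settling period; luminescence rise (ONE-Glo) indicated activation.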

[15] = qHTS assay for small molecule agonists of the antioxidant response element (ARE) signaling pathway (AID 743202; active = well fitted activation curve with a large enough effect in the signal ratio in the repeat runs, not every such curve was filed as active; the % refers to the signal ratio)
How it was run: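 HepG2 ARE-bla reporter line, 2,000 cells/well; 5 h preincubation 37 C/5% CO2; compound (DMSO) 16 h 37 C; B/G FRET substrate 2 h RT; fluorescence intensity.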

Measured: Potency

CC(C)(C#N)Nc1nc(Cl)nc(NC2CC2)n1
not listed: [14] | [15]
inactive: all other assays above

CC1(C)[C@@H]2CC[C@@]1(C)[C@H](O)C2
not listed: [7] | [8]
inactive: all other assays above

CC[N+](CC)(CC)CCOc1cccc(OCC[N+](CC)(CC)CC)c1OCC[N+](CC)(CC)CC
not listed: [7] | [8] | [10]
inactive: all other assays above

COc1ccccc1OCC1CNC(=O)O1 (centres undefined)
not listed: [8]
inactive: all other assays above

CCCc1nn(C)c2c(=O)[nH]c(-c3cc(S(=O)(=O)N4CCN(C)CC4)ccc3OCC)nc12
not listed: [9] | [11] | [13] | [14]
inactive: all other assays above

CCC(=O)OCc1ccccc1
not listed: [10] | [14] | [15]
inactive: all other assays above

O=CN(CCO)CCO
not listed: [10] | [14] | [15]
inactive: all other assays above

CN1CCN(c2cc3c(nn2)Oc2ccccc2N3C)CC1
not listed: [8] | [12] | [14]
inactive: all other assays above

CC(C)C[C@@H](N)C(=O)O
not listed: [8] | [9] | [11] | [14] | [15]
inactive: all other assays above

CC(C)C1CCC(O)CC1 (centres undefined)
not listed: [14] | [15]
inactive: all other assays above

C[N+]1(CC2COC(c3ccccc3)(c3ccccc3)O2)CCCCC1 (centres undefined)
not listed: [7] | [8] | [15]
inactive: all other assays above

O=Cc1cccc(Br)c1
not listed: [14] | [15]
inactive: all other assays above

CCN1CCOCC1
not listed: [8] | [11] | [14]
inactive: all other assays above

Nc1ccccn1
not listed: [7] | [8] | [15]
inactive: all other assays above

COc1cc(C)nc(-n2nc(C)cc2OC)n1
not listed: [8] | [12] | [14]
inactive: all other assays above

Cc1ccccc1N=C(N)N=C(N)N
not listed: [8]
inactive: all other assays above

CCCCCCCCN1CCCC1=O
not listed: [14] | [15]
inactive: all other assays above

CCC(C)(CN(C)C)OC(=O)c1ccccc1 (centres undefined)
not listed: [7] | [8] | [11]
inactive: all other assays above

CC(=O)OCC(=O)[C@@]1(O)[C@H](C)C[C@H]2[C@@H]3CCC4=CC(=O)C=C[C@]4(C)[C@@]3(F)[C@@H](O)C[C@@]21C
not listed: [8]
inactive: all other assays above

OCCc1ccccn1
not listed: [8] | [14]
inactive: all other assays above
